The values that follow come from PubChem BioAssay (NCATS).

Assay [1] concerns the target Lysosomal acid glucosylceramidase (Homo sapiens) (UniProt P04062). Put plainly: Glucocerebrosidase-p2 (AID 348; in the data active means potency below about 10 µM; further: potency means the concentration at half of the fitted maximal effect). To be noted: purified GBA, blue fluorogenic substrate, 40 min. The method, boiled down:
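Normal human glucocerebrosidase (0.2 nM) with blue fluorogenic substrate (80 uM final) in citrate/phosphate pH 5.9 with 10mM sodium taurocholate, 0.01% tween-20; 40 min RT, NaOH/glycine stop; fluorescence Ex 365/Em 440; AC50 from a titration from 0.6 nM upwards.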

A short description of assay [2]: AP1 Signaling Pathway (AID 357).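 Further: ME-180 reporter cells stimulated with EGF at its EC50 level; on the % scale 0 is the no-effect control and ±100 the full control effect.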 The conditions noted are these: ME-180 AP-1-bla reporter, EGF-induced, beta-lactamase ratio, 5 h; at 7.69 µM (top of the series) unless noted. In a few lines: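 In this screen, ME-180 cells in Opti-MEM with 0.5% dialyzed FBS received EC50 EGF and compound titrations for 5 h. AP-1 reporter beta-lactamase was detected via CCF4 ratio, giving AC50 for positive and negative modulators.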

The nature of assay [3]: NFAT Signaling Pathway (AID 444).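 Further: carbachol stimulus at about its EC50 of 1 µM final; on the % scale 0 is the no-effect control and ±100 the full control effect.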 The conditions noted are these: Jurkat NFAT-bla M1, carbachol, beta-lactamase ratio, 5 h; at 7.69 µM (top of the series) unless noted. The method, boiled down: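 Jurkat cells with NFAT-driven β-lactamase reporter and co-expressed M1 receptor, stimulated with carbachol (final 1 uM, ~EC50), compound titration, 5 h at 37 °C. CCF4 loaded 1 h at RT; 460/530 nm ratio gave %activity and AC50.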

Assay [4] can be described thus: Stat Signaling Pathway (AID 446).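 Further: ME-180 cervical cancer cells given 40 pM IL-6 alongside compound; SIE-controlled beta-lactamase reporter measured as 460/530 nm FRET emission ratio; on the % scale 0 is the no-effect control and ±100 the full control effect.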 To be noted: ME-180 (cervical carcinoma) SIE beta-lactamase reporter, IL-6 stimulated, 5 h; at 7.69 µM (top of the series) unless noted. The method, boiled down:
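Compound effects on IL-6-induced STAT reporter activity were measured in ME-180 cells. After overnight culture, cells were co-treated with 40 pM IL-6 for 5 hrs before beta-lactamase substrate loading at room temperature.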

The target in assay [5] is Glucocorticoid receptor (Homo sapiens) (UniProt P04150). Put plainly: GR-GFP Redistribution (AID 450;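 active means compounds whose dose series gives a full or clear partial fitted curve of increased nuclear translocation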; further: potency means the concentration at half of the fitted maximal effect). The conditions noted are these: U2OS GR-GFP nuclear translocation, laser cytometry, 2 h.
The target is the same in assay [6]. Description: GR-EFC Redistribution (AID 451; calls by dose curve; further: potency means the concentration at half of the fitted maximal effect). To be noted: CHO-K1 GR-EFC translocation, beta-gal luminescence, 2 h. The method, boiled down:
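CHO-K1 cells expressing nuclear EA and GR-ED fragments of b-gal; compounds titrated up to 46 uM final, 2 h at 37 C. GR nuclear translocation read as complemented b-gal luminescence after 1 h RT detection.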

Assay [7] addresses Mitogen-activated protein kinase 10 (Mus musculus) (UniProt Q61831). Description: JNK3 AlphaScreen Assay (AID 530).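 Further: kinase came from lysate of stimulated human HepG2 cells.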 Further: potency means the concentration at half of the fitted maximal effect.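 On activity change, negative = inhibition: signal reports phosphorylation of biotinylated GST-cJun 1-79 at Ser73 with 10 µM ATP; on the % scale 0 is the no-effect control and ±100 the full control effect.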 To be noted: JNK3 lysate, c-Jun phosphorylation; series mostly up to 11.4 µM. The method, boiled down:
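HepG2 lysate (IL-1b/TNFa pre-activated) + biotin-GST-cJun 1-79 + anti-pSer73 cJun; cpd titration, 15 min RT; ATP 10 uM start; Tris pH 7.6, MgCl2, DTT, vanadate; beads in EDTA buffer; AlphaScreen.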

The target of assay [8] is 3',5'-cyclic-AMP phosphodiesterase 4B (Homo sapiens) (UniProt Q07343). Description: qHTS Assay for Inhibitors of PDE-IV (AID 607; active means well fitted activation curve with a large enough effect in the main read-out, with a control signal flat, not every such curve was filed as active; further: % of control where 0% means no effect). To be noted: HEK293 ACTOne CNG channel cells, membrane potential fluorescence; series mostly up to 22.9 µM. In a few lines: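 ACTOne HEK293 cells carry a modified cAMP-gated CNG channel and express endogenous PDE4; plated 1000 cells/well, compounds up to 22.9 uM final. Membrane-potential dye fluorescence (ex 535/em 590) was read; parental cells received 10 uM forskolin + 100 uM RO 20-1724.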

A number with no mark means an inactive call. Inconclusive results are not listed. Activity calls are given as the source filed them. Unless noted, the call rests on the fitted dose curve; in most records, active means well fitted curve in either direction with a large enough effect (not every such curve was filed as active); inconclusive means small, poorly fitted or top-dose-only effect, or another doubt; inactive means flat fitted curve, though single readings scatter.

Glucocorticoid receptor (Homo sapiens), sequence (P04150 whole entry, looked up): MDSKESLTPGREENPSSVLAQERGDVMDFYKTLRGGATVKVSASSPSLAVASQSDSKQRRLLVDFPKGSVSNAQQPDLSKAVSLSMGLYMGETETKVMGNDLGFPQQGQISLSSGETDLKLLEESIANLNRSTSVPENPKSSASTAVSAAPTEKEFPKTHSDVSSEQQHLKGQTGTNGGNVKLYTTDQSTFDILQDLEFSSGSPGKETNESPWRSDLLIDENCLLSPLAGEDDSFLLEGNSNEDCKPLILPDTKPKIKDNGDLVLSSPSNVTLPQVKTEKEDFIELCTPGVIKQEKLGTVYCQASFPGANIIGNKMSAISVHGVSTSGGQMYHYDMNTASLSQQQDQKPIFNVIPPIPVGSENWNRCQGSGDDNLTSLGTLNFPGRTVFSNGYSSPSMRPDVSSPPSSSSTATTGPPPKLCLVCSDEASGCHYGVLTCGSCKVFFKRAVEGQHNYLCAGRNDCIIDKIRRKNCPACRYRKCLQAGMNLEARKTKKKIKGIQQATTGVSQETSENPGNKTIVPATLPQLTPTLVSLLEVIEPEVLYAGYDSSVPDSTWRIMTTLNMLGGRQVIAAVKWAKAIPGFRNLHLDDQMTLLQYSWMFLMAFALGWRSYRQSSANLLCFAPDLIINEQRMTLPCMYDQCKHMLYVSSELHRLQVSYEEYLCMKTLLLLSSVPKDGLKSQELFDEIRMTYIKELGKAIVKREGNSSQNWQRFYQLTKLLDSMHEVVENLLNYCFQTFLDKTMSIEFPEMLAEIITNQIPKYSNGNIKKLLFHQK
3',5'-cyclic-AMP phosphodiesterase 4B (Homo sapiens), sequence (Q07343 whole entry, looked up): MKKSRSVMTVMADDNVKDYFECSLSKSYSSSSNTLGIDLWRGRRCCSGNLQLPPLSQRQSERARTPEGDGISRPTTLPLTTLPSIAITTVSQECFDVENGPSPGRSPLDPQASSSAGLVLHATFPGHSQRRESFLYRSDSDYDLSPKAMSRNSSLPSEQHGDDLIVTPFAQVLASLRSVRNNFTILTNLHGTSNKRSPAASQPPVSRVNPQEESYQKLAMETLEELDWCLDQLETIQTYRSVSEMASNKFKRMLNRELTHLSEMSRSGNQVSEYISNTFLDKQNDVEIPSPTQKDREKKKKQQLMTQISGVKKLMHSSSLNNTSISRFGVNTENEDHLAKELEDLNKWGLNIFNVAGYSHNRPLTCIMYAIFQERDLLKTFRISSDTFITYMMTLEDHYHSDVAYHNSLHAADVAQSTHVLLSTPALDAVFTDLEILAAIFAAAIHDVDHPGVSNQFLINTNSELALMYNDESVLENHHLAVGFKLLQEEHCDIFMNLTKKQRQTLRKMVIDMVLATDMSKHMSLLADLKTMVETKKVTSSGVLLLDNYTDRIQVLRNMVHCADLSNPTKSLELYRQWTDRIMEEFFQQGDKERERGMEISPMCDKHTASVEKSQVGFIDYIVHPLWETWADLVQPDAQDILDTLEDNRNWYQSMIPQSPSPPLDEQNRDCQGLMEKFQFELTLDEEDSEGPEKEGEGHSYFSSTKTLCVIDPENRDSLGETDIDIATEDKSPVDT
Lysosomal acid glucosylceramidase (Homo sapiens), sequence (P04062 whole entry, looked up): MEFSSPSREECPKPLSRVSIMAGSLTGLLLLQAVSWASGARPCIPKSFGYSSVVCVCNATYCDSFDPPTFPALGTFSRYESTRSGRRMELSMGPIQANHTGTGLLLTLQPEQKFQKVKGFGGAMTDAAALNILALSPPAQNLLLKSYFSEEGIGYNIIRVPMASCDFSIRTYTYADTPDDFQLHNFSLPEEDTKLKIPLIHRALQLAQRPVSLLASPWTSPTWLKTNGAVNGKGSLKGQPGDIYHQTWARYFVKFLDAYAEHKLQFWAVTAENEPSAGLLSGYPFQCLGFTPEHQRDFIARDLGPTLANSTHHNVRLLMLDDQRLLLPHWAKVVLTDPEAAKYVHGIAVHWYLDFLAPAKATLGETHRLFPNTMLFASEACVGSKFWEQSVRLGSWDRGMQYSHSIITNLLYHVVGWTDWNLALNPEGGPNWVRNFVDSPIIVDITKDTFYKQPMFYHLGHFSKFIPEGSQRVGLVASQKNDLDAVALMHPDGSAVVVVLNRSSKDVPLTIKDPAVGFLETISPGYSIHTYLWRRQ

On to `OCCSCc1cc(Cl)cc(Cl)c1O`, for which the Potency in assay [1] was above 11.4 µM; in assay [5] it was above 46 µM; in assay [6], above 9.22 µM. Further, the activity change, negative = inhibition was -3.03% in assay [2] and 14.2% in assay [3]. Besides, the activity, negative = inhibition in assay [4] was 17.5%. Moreover, the Potency entry in assay [7] and in assay [8] was “inactive” each time.

Regarding `C[C@@H](CCC[C@@H]1SC[C@H]2NC(=O)N[C@H]12)C(=O)O`, the Potency was above 11.4 µM in assay [1], above 46 µM in assay [5], above 9.22 µM in assay [6] and 0.0316 µM (active) in assay [7]. The values for the activity change, negative = inhibition in assay [2] and in assay [3] were -0.543% and -21.7%, respectively. Further, the activity, negative = inhibition in assay [4] is -4.44%. For the same compound, the Potency result in assay [8] is “inactive”.

For the compound `O=C(O)[C@H](Cc1ccccc1)N1C(=O)c2ccccc2C1=O`, the Potency in assay [1] is above 11.4 µM; in assay [5] it was above 46 µM; in assay [6], above 9.22 µM. For the same compound, the activity change, negative = inhibition is -3.82% in assay [2] and 16.6% in assay [3]. For the same compound, the activity, negative = inhibition in assay [4] is -2.52%. In addition, the Potency entry in assay [7] and in assay [8] was “inactive” in each case.

Consider `C[C@@H](SCc1ccccc1)C(=O)O`, for which the Potency in assay [1] is above 11.4 µM; in assay [5], above 46 µM; in assay [6], above 9.22 µM. In addition, the activity change, negative = inhibition in assay [2] is -4.75%; in assay [3], 12.1%. Besides, the activity, negative = inhibition in assay [4] is -3.81%. The Potency entry in assay [7] and in assay [8] was “inactive” each time.

Consider `CN1[C@@H](c2ccccc2)CC(=NO)C[C@H]1c1ccccc1`, for which the Potency was above 11.4 µM in assay [1], above 46 µM in assay [5] and above 9.22 µM in assay [6]. Moreover, the activity change, negative = inhibition in assay [2] was 0.163%; in assay [3], -20.1%. Also, the activity, negative = inhibition in assay [4] was 5.8%. Also, the Potency result in assay [7] and in assay [8] was “inactive” in each case.

As to `COc1ccc2c(c1)[n+]([O-])c(/C(C)=N/NC(N)=S)c(C)[n+]2[O-]`, the results for the Potency in assay [1], in assay [5] and in assay [6] were above 11.4 µM, above 46 µM and above 9.22 µM, respectively. Moreover, the activity change, negative = inhibition in assay [2] is -7.76%; in assay [3], 5.82%. Besides, in assay [4], the activity, negative = inhibition was 0.294%. Moreover, the Potency result in assay [7] and in assay [8] was “inactive” throughout.

Take `O=C(O)C(F)(F)C(F)(F)C(F)(F)C(F)(F)C(=O)O`: the Potency in assay [1] was above 11.4 µM; in assay [5], above 46 µM; in assay [6] it was above 9.22 µM. Further, the figures for the activity change, negative = inhibition in assay [2] and in assay [3] were -0.129% and 6.75%, respectively. Besides, the activity, negative = inhibition in assay [4] is 5.2%. Further, the Potency result in assay [7] and in assay [8] was “inactive” throughout.

Regarding `Cc1cc(Cc2c(C)c(C)c(Cc3cc(C)cc(C(C)(C)C)c3O)c(C)c2C)c(O)c(C(C)(C)C)c1`, the Potency in assay [1] was above 11.4 µM; in assay [5], above 46 µM; in assay [6] it was above 9.22 µM. In addition, the values for the activity change, negative = inhibition in assay [2] and in assay [3] were -8.57% and 14.4%, respectively. Also, the activity, negative = inhibition in assay [4] is 6.62%. For the same compound, the Potency result in assay [7] and in assay [8] was “inactive” in each case.

With `S=c1[nH]nc(SCc2ccccc2Cl)c2[nH]cnc12`, the figures for the Potency in assay [1], in assay [5] and in assay [6] were above 11.4 µM, above 46 µM and above 9.22 µM, respectively. Moreover, the activity change, negative = inhibition was -6.3% in assay [2] and 0.186% in assay [3]. For the same compound, the activity, negative = inhibition in assay [4] is -8.85%. In addition, the Potency entry in assay [7] and in assay [8] was “inactive” each time.

As to `O=S(=O)(c1cccc(C(F)(F)F)c1)N1c2ccccc2-n2cccc2[C@H]1c1cccnc1`, the Potency in assay [1] is above 11.4 µM; in assay [5], above 46 µM; in assay [6] it was above 9.22 µM. In addition, the figures for the activity change, negative = inhibition in assay [2] and in assay [3] were -23.2% and -6.39%, respectively. In assay [4], the activity, negative = inhibition is -6.23%. For the same compound, the Potency result in assay [7] and in assay [8] was “inactive” each time.

For the compound `O=C(O)CCSCc1ccc(I)cc1`, the Potency in assay [1] is above 11.4 µM; in assay [5], above 46 µM; in assay [6] it was above 9.22 µM. The results for the activity change, negative = inhibition in assay [2] and in assay [3] were 2.76% and 1.51%, respectively. In addition, the activity, negative = inhibition in assay [4] was 4.16%. Also, the Potency result in assay [7] and in assay [8] was “inactive” throughout.

On to `O=C(O)CSc1ccc([N+](=O)[O-])cc1[N+](=O)[O-]`, for which the values for the Potency in assay [1], in assay [5] and in assay [6] were above 11.4 µM, above 46 µM and above 9.22 µM, respectively. Further, the activity change, negative = inhibition was 10.9% in assay [2] and -3.03% in assay [3]. The activity, negative = inhibition in assay [4] is 9.83%. For the same compound, the Potency result in assay [7] and in assay [8] was “inactive” throughout.

For the compound `OC(Cc1ccccc1)(Cc1ccccc1)c1ccccc1`, the Potency in assay [1] is above 11.4 µM; in assay [5], above 46 µM; in assay [6], above 9.22 µM. In addition, the results for the activity change, negative = inhibition in assay [2] and in assay [3] were -8.82% and -15.2%, respectively. In addition, the activity, negative = inhibition in assay [4] is 11%. For the same compound, the Potency result in assay [7] and in assay [8] was “inactive” throughout.

With `CC(=O)O[C@H]1CC[C@]2(C)C(=CC[C@H]3[C@H]4C[C@H]5O[C@]6(CC[C@H](C)CN6)[C@H](C)[C@@H]5[C@]4(C)CC[C@@H]32)C1`, the Potency in assay [1] is above 11.4 µM; in assay [5], above 46 µM; in assay [6], above 9.22 µM. Besides, the activity change, negative = inhibition in assay [2] was 13.4%; in assay [3], 0.916%. Besides, the activity, negative = inhibition in assay [4] is 3.85%. Also, the Potency entry in assay [7] and in assay [8] was “inactive” each time.

In the case of `O=C(O)CN(CC(=O)O)c1ccccc1`, the Potency in assay [1] is above 11.4 µM; in assay [5] it was above 46 µM; in assay [6], above 9.22 µM. The activity change, negative = inhibition was 7.7% in assay [2] and 8.14% in assay [3]. In addition, in assay [4], the activity, negative = inhibition was 13.6%. For the same compound, the Potency result in assay [7] and in assay [8] was “inactive” in each case.
